Data on 35 molecules can be found in PubChem BioAssay (NCATS).

A short description of assay [1]: qHTS of pediatric cancer cell lines to identify multiple opportunities for drug repurposing: Primary screen for LAN-5 cells (AID 1347100). Note: potency is the fitted concentration of half-maximal effect. In a few lines:
(§1)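 Cells (500-1,000/well) rested 5 h, then received compounds for 48 h; metabolically active cells were measured by CellTiter-Glo luminescence. Final concentrations spanned up to 46 µM (MIPE, 11-point) or 0.59 nM-46 µM (NPC, 8-point) in primary screens, 11-point in follow-ups.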

The nature of assay [2]: qHTS of pediatric cancer cell lines to identify multiple opportunities for drug repurposing: Primary screen for BT-12 cells (AID 1347101). Note: nearly all actives have a fitted effect of over 25% in size. Note: potency is the fitted concentration of half-maximal effect. The essentials: as §1
(In general: qHTS replaces the single test concentration by a dilution series.)

The nature of assay [3]: qHTS of pediatric cancer cell lines to identify multiple opportunities for drug repurposing: Primary screen for Rh18 cells (AID 1347102). Note: nearly all actives have a fitted effect of over 65% in size. Note: potency is the fitted concentration of half-maximal effect. The essentials:
as §1

Assay [4] is described as follows: qHTS of pediatric cancer cell lines to identify multiple opportunities for drug repurposing: Primary screen for RD cells (AID 1347104). Note: nearly all actives have a fitted effect of over 55% in size. Note: potency is the fitted concentration of half-maximal effect. The essentials: (§2)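 Plated cells (500-1,000 per well, growth media) were allowed to settle for 5 hours, treated with compound dilutions for 48 hours, then lysed with CellTiter-Glo for 15 min at room temperature before luminescence reading.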

A short description of assay [5]: qHTS of pediatric cancer cell lines to identify multiple opportunities for drug repurposing: Primary screen for control Hh wild type fibroblast cells (AID 1347106).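 Note: series mostly up to about 46 µM; a drop in luminescence marks cytotoxicity and a rise apparent proliferation; nearly all actives have a fitted effect of over 55% in size.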 The essentials:
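Cells (500-1,000/well) in growth media were settled 5 h at 37 degrees C, then given compounds for 48 h. Viability was read as CellTiter-Glo luminescence. Primary runs used MIPE at 11 points (0.78 nM-46 µM) and NPC at 8 points (0.59 nM-46 µM); follow-ups used 11 points.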

Assay [6] is described as follows: qHTS of pediatric cancer cell lines to identify multiple opportunities for drug repurposing: Primary screen for Rh30 cells (AID 1347107). Note: series mostly up to about 46 µM; nearly all actives have a fitted effect of over 75% in size. In a few lines: as §1
Assay [7] in a line: qHTS of pediatric cancer cell lines to identify multiple opportunities for drug repurposing: Primary screen for Rh41 cells (AID 1347108). Note: nearly all actives have a fitted effect of over 70% in size. Note: potency is the fitted concentration of half-maximal effect. In a few lines:
as §2

Assay [8] can be described thus: qHTS of pediatric cancer cell lines to identify multiple opportunities for drug repurposing: Primary screen for MG 63 (6-TG R) cells (AID 1347105). Note: nearly all actives have a fitted effect of over 50% in size. Note: potency is the fitted concentration of half-maximal effect. The essentials:
as §2

Assay [9] is described as follows: qHTS of pediatric cancer cell lines to identify multiple opportunities for drug repurposing: Primary screen for OHS-50 cells (AID 1347103). Note: nearly all actives have a fitted effect of over 40% in size. Note: potency is the fitted concentration of half-maximal effect. In a few lines: as §1
Assay [10] in a line: qHTS of pediatric cancer cell lines to identify multiple opportunities for drug repurposing: Confirmatory screen for NB1643 cells (AID 1347109). Note: nearly all actives have a fitted effect of over 45% in size. Note: potency is the fitted concentration of half-maximal effect. The essentials:
as §1

Several values for one entry are separate records, joined by “and”; a condition that tells them apart may be missing. Equal entries are not always repeated. Results filed as inconclusive are left out. Activity calls are given as the source filed them. Calls come from the whole dose curve; as a rule, active = well fitted curve in the direction sought with a large enough effect; inconclusive = small, poorly fitted or top-dose-only effect, or another doubt; inactive = no such curve, though single readings can be large; an effect the other way counts as inactive or inconclusive.

Take `COC(=O)C1=C(C)NC(C)=C(C(=O)OCCCN2CCC(c3ccccc3)(c3ccccc3)CC2)C1c1cccc([N+](=O)[O-])c1` (centres undefined): the Potency entry in assay [1], in assay [2], in assay [3], in assay [4], in assay [5] and in [6] was “inactive” in each case. Further, the Potency result in [7] is “inactive”.

For `C[C@@H](c1ncncc1F)[C@](O)(Cn1cncn1)c1ccc(F)cc1F`, the Potency result in assay [1], in assay [2], in assay [3], in assay [4], in assay [5] and in assay [6] was “inactive” throughout.

With `Cc1cccc(C#Cc2ccccc2)n1`, the Potency entry in assay [1], in assay [2], in [3] and in [5] was “inactive” in each case.

With `Cc1c(OCC(F)(F)F)ccnc1CS(=O)c1nc2ccccc2[nH]1` (centres undefined), the Potency entry in [1], in assay [2], in [3], in assay [4], in [8] and in assay [5] was “inactive” each time. Moreover, the Potency entry in assay [6] and in assay [7] was “inactive” each time.

`c1ccc2[nH]c(-c3cscn3)nc2c1`: the Potency entry in assay [1], in assay [2], in assay [3], in assay [9], in assay [4] and in [5] was “inactive” throughout. The Potency entry in [6] and in [7] was “inactive” each time.

In the case of `CN(C)[C@@H](CCOc1cccc2ccccc12)c1ccccc1`, the Potency entry in [1], in [3], in assay [8], in [5], in assay [6] and in assay [7] was “inactive” each time. Further, the Potency was 15.5 µM (active) and 21.7 µM (active) in [9]; 33.2 µM (active) in assay [4].

Take `Cc1cc(C2CCCCC2)n(O)c(=O)c1`: the Potency was 7.43 µM (active) in assay [1]; 6.92 µM (active) and 17.2 µM (active) in [2]; 3.09 µM (active) and 4.32 µM (active) in [9]; 7.5 µM (active) and 18.7 µM (active) in assay [4]; 13.3 µM (active) and 23.5 µM (active) in [8]; 14.7 µM (active) in [10].

Turning to `C[C@H](Cc1ccc(O)c(O)c1)[C@@H](C)Cc1ccc(O)c(O)c1`, the Potency in assay [1] is 10.5 µM (active); in assay [2], 15.3 µM (active); in [3], 18.7 µM (active); in [9] it was 24.3 µM (active); in assay [7] it was 11.8 µM (active). Further, the Potency result in assay [5] is “inactive”.

Take `CC1(C)C(=O)N(CCN2CCC(C(=O)c3ccc(F)cc3)CC2)c2ccccc21`: the Potency result in assay [1], in assay [3], in assay [9], in [4], in [8] and in [5] was “inactive” each time. Further, the Potency result in [6] and in assay [7] was “inactive” in each case.

Turning to `CC(C)[N+]1(C)[C@@H]2CC[C@H]1CC(OC(=O)C(CO)c1ccccc1)C2` (some centres undefined), the Potency entry in [1], in [2], in assay [8] and in assay [5] was “inactive” throughout. The Potency in assay [4] was 29.6 µM (active).

`CCCCCCCCOc1ccccc1C(=O)Nc1ccc(C(=O)OCC[N+](C)(CC)CC)cc1`: the Potency result in assay [1], in assay [9], in assay [8], in assay [5] and in [7] was “inactive” in each case. Besides, the Potency in assay [2] was 17.4 µM (active).

Regarding `Cc1nccn1CC1CCc2c(c3ccccc3n2C)C1=O` (centres undefined), the Potency entry in assay [1], in [2], in assay [3], in assay [4], in assay [8] and in assay [5] was “inactive” in each case. In addition, the Potency result in [6] and in assay [7] was “inactive” each time.

As for `CC(=O)N1CCN(c2ccc(OC[C@H]3CO[C@](Cn4ccnc4)(c4ccc(Cl)cc4Cl)O3)cc2)CC1`, the Potency in assay [1] is 18.7 µM (active); in [2], 24.3 µM (active). In addition, in assay [5], the Potency entry was “inactive”.

As to `COc1cc2c(N3CCN(C(=O)Nc4ccc(OC(C)C)cc4)CC3)ncnc2cc1OCCCN1CCCCC1`, the Potency in assay [1] was 18.7 µM (active); in [2] it was 24.3 µM (active); in [9], 27.3 µM (active) and 19.5 µM (active); in assay [4], 26.4 µM (active) and 26.6 µM (active). The Potency entry in assay [8] and in assay [6] was “inactive” throughout.

In the case of `Cc1ccc(NC(=O)c2ccc(CN3CCN(C)CC3)cc2)cc1Nc1nccc(-c2cccnc2)n1`, the Potency result in assay [1], in assay [3], in assay [8], in assay [5], in [6] and in assay [7] was “inactive” in each case. The Potency result in assay [10] was “inactive”. The Potency in assay [9] is 17.4 µM (active).

As to `NC(=NCc1ccccc1)NC(=O)c1nc(Cl)c(N)nc1N`, the Potency entry in assay [1], in assay [2], in [3], in assay [9] and in assay [5] was “inactive” throughout. The Potency in assay [4] is 26.4 µM (active).

Turning to `Cc1cc(Cl)ccc1OCCCC(=O)NO`, the Potency in assay [1] is 2.64 µM (active); in assay [4] it was 18.7 µM (active); in [8] it was 7.43 µM (active); in assay [7], 14.8 µM (active). Besides, the Potency entry in assay [2] is “inactive”.

On to `O=c1c(O)c(-c2cc(O)c(O)c(O)c2)oc2cc(O)cc(O)c12`, for which the Potency entry in assay [1], in assay [2], in [3], in assay [4], in assay [5] and in assay [6] was “inactive” throughout.

Take `COc1cc(C(C)=O)ccc1OCCCN1CCC(c2noc3cc(F)ccc23)CC1`: the Potency entry in assay [1], in assay [3], in assay [8], in [5], in assay [6] and in assay [7] was “inactive” each time. Besides, in assay [10], the Potency entry was “inactive”. Further, in assay [9], the Potency is 21.7 µM (active) and 19.5 µM (active).

Take `Cc1c(C(=O)NN2CCCCC2)nn(-c2ccc(Cl)cc2Cl)c1-c1ccc(Cl)cc1`: the Potency was 3.72 µM (active) in assay [1], 4.85 µM (active) in [2], 4.85 µM (active) in assay [9] and 18.7 µM (active) in [4]. In addition, the Potency entry in assay [5], in [6] and in assay [7] was “inactive” throughout.

On to `COC(=O)C1=C(C)NC(C)=C(C(=O)OC(C)C)C1c1cccc2nonc12` (centres undefined), for which the Potency entry in [1], in [2], in [3], in [9], in assay [4] and in assay [5] was “inactive” in each case. Also, the Potency result in assay [6] and in assay [7] was “inactive” each time.

Consider `Nc1nc(OCc2ccccc2)c2[nH]cnc2n1`, for which the Potency entry in assay [1], in [2], in assay [3], in [4], in assay [8] and in assay [5] was “inactive” each time. The Potency result in [6] and in assay [10] was “inactive” each time.

With `COc1ccccc1N1CCN(CCN(C(=O)C2CCCCC2)c2ccccn2)CC1`, the Potency result in assay [1], in assay [3], in assay [9], in assay [4], in assay [8] and in [5] was “inactive” throughout. Further, the Potency result in [6] and in assay [7] was “inactive” each time.

Take `Nc1ncn([C@H]2C[C@H](O)[C@@H](CO)O2)c(=O)n1`: the Potency entry in [1], in assay [2], in assay [3], in assay [9], in assay [8] and in assay [5] was “inactive” each time. Moreover, the Potency result in [6], in [7] and in assay [10] was “inactive” in each case.

As to `O=C(NOCC1CC1)c1ccc(F)c(F)c1Nc1ccc(I)cc1Cl`, the Potency in [1] was 16.8 µM (active) and 16.6 µM (active); in [2], 27.6 µM (active) and 24.3 µM (active); in assay [9], 19.3 µM (active); in assay [4], 9.44 µM (active) and 5.26 µM (active); in assay [8], 26.6 µM (active) and 11.8 µM (active). Also, the Potency entry in assay [5] was “inactive”.

As to `CN(C)CCc1c[nH]c2ccc(Cn3cncn3)cc12`, the Potency entry in [1], in [3], in assay [9], in assay [4], in [5] and in [6] was “inactive” each time. Further, the Potency entry in assay [7] is “inactive”.

Turning to `Cc1cccc(-c2[nH]ncc2-c2ccc3ncccc3n2)n1`, the Potency entry in [1], in assay [2], in assay [3], in assay [4], in assay [8] and in assay [5] was “inactive” throughout. Further, the Potency entry in [6] is “inactive”.

On to `O=c1oc2cc(O)ccc2s1`, for which the Potency entry in assay [1], in [2], in assay [3], in [9], in [8] and in assay [5] was “inactive” each time. Also, the Potency result in assay [6] and in [7] was “inactive” each time.

In the case of `COCCCN1CCC(NC(=O)c2cc(Cl)c(N)c3c2OCC3)CC1`, the Potency result in assay [1], in assay [2], in assay [3], in assay [4], in [8] and in [5] was “inactive” in each case. For the same molecule, the Potency result in assay [6] and in [7] was “inactive” throughout.

For the molecule `Cc1ccc(C)c(OCCCC(C)(C)C(=O)O)c1`, the Potency result in assay [1], in assay [3], in assay [9], in assay [4], in assay [8] and in assay [5] was “inactive” each time. The Potency entry in assay [6] and in assay [7] was “inactive” in each case.

With `Cc1cc2cc3c(C)cc(=O)oc3c(C)c2o1`, the Potency result in assay [1], in [2], in assay [3], in assay [9], in [8] and in assay [5] was “inactive” each time. In addition, the Potency result in assay [6] was “inactive”.

Take `CC1(C)CCC(C)(C)c2cc(NC(=O)c3ccc(C(=O)O)cc3)ccc21`: the Potency result in assay [1], in assay [2], in assay [3], in [4], in assay [8] and in assay [5] was “inactive” throughout. The Potency entry in assay [6] and in assay [7] was “inactive” in each case.

As for `Cc1cccc(C)c1OCC(=O)N[C@@H](Cc1ccccc1)[C@@H](O)C[C@H](Cc1ccccc1)NC(=O)[C@H](C(C)C)N1CCCNC1=O`, the Potency result in assay [3], in [8], in [5] and in [6] was “inactive” throughout. Also, the Potency in assay [9] was 27.3 µM (active).

On to `CCCCC(CC)COC(=O)C(C#N)=C(c1ccccc1)c1ccccc1` (centres undefined), for which the Potency entry in assay [3], in assay [8], in assay [5] and in [6] was “inactive” throughout. In addition, the Potency in assay [9] was 13.8 µM (active) and 24.3 µM (active).

With `CN(C)C(=O)[C@H](O)[C@H](Cc1ccccc1)NC(=O)c1cc2cc(Cl)ccc2[nH]1`, the Potency entry in assay [1], in assay [9] and in [5] was “inactive” in each case.
